Source: PubChem BioAssay AID1745850 (National Center for Advancing Translational Sciences (NCATS), 2022)
Screen size: about 2,100 compounds; about 260 (12%) were called active. About 58% were inconclusive and are not listed. This is one part of the list. Values without a mark were called inactive. Calls come from the whole dose curve; as a rule, active = well fitted cell-killing curve with a large enough effect; inconclusive = small, poorly fitted or top-dose-only effect, or effect the other way; inactive = flat fitted curve, though single readings scatter.

Assay: Viability Counterscreen for Confirmatory qHTS for Inhibitors of ATXN expression; note: nearly all actives have a fitted effect of over 50% in size
Settings: HEK-293 ATXN2-luc cells viability, CellTiter-Fluor, 24 h; activity change, negative = cytotoxicity: at the top concentration
Method in brief: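 Luminescence read-out (SteadyGlo, 5 min) followed a 30 min Gly-Phe-AFC (25 uM final) viability fluorescence read. ATXN2-luciferase reporter cells were exposed 24 h to a dilution series. Medium-only wells served as the 100% inhibition reference.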
Potency is the fitted concentration of half-maximal effect.

Row | SMILES | Potency | activity change, negative = cytotoxicity
1 | Cc1cc(C)c(C(O)c2ncc(-c3cccc4ccccc34)[nH]2)c(C)c1 (configuration not stated) |  | -7.41%
2 | Cc1cc(=O)oc2c1c(C)nn2-c1cccc(Cl)c1 |  | -2.37%
3 | COc1ccc(Nc2nc(N3CCCC3)c3ccccc3n2)cc1 | 35.5 µM (active) | 
4 | CN1Cc2c(N3CCOCC3)nc3sc(C(=O)c4ccccc4)c(N)c3c2CC1(C)C |  | -21%
5 | O=C(NCCc1csc(-c2cccnc2)n1)c1cccc(Cl)c1 |  | -18.1% [at 57.5 µM]
6 | CC(C)(C)c1ccc(OCCn2nc(C(=O)O)c3ccccc3c2=O)cc1 |  | -26.5% [at 57.5 µM]
7 | CC(=O)c1sc(C(C)(C)C)cc1NC(=O)/C=C/C(=O)O |  | -20% [at 57.5 µM]
8 | Cc1nc(-c2cccc(NC(=O)c3cccc(S(=O)(=O)N4CCCC4)c3)c2)cs1 | 28.2 µM (active) | 
9 | CCCCCC(=O)N/N=C(\C)c1ccccn1 |  | -17.7%
10 | FC(F)(F)c1nc(-c2cccs2)ncc1-c1nnnn1-c1ccc(Cl)cc1 | 35.5 µM (active) | 
11 | Cc1cc(OCc2nc(N)nc(N)c2-c2ccc(Cl)c(Cl)c2)ccc1[N+](=O)[O-] |  | -12.4%
12 | O=C(CSc1nnc(-c2ccc(Br)cc2)o1)Nc1cccc(C(=O)O)c1 |  | -4.75% [at 57.5 µM]
13 | CC(=O)Oc1ccc(Nc2ccccc2)cc1 |  | -7.23%
14 | Cn1nnnc1Sc1ncnc2scc(-c3ccc[nH]3)c12 | 12.6 µM (active) | 
15 | COc1cc(C=CC(=O)c2cc(OC)c(OC)c(OC)c2)cc(OC)c1OC | 17.8 µM (active) | 
16 | CCn1c2ccccc2c2cc(NC(=O)COC(=O)Cc3cn4ccsc4n3)ccc21 |  | -4.46%
17 | CC1(C)Cc2c(sc(NC(=O)c3ccc(C(=O)c4ccccc4)cc3)c2C(N)=O)C(C)(C)N1 | 28.2 µM (active) | 
18 | COc1ccccc1NS(=O)(=O)c1cccc(C(=O)N/N=C/c2ccc([N+](=O)[O-])o2)c1 | 15.8 µM (active) | 
19 | CCN(CCCn1c(=S)[nH]c2ccc(N3CCOCC3)cc2c1=O)c1ccccc1 |  | -2.36%
20 | O=C(Nc1cnn(C23CC4CC(CC(C4)C2)C3)c1)c1cnn2c(C(F)(F)F)cc(-c3ccco3)nc12 | 35.5 µM (active) | 
21 | CC1(S(=O)(=O)O)CC(=O)c2ccccc2C1=O (configuration not stated) |  | 3.58% [at 57.5 µM]
22 | NS(=O)(=O)c1ccc(N2N=C(c3ccc(Br)cc3)CC2c2ccc(F)cc2)cc1 (configuration not stated) |  | -21.3% [at 57.5 µM]
23 | CN(C)CCNc1ncnc2c1sc1nc(N3CCOCC3)c3c(c12)CC(C)(C)SC3 | 22.4 µM (active) | 
24 | Cc1cc(C(=O)N/N=C/c2cc(Br)ccc2OC(=O)c2ccccc2)n[nH]1 |  | -18.4%
25 | Cc1cccc2sc(NNC(=O)c3ccc(S(=O)(=O)N4CC(C)CC(C)C4)cc3)nc12 (configuration not stated) | 11.2 µM (active) | 
26 | COc1cc(NC(=O)c2cccc3c(-c4cnn(C)c4)coc23)cc(OC)c1OC | 31.6 µM (active) | 

Row | SMILES | Potency | activity change, negative = cytotoxicity
27 | Nc1c(C(=O)NCc2ccc3c(c2)OCO3)c2nc3ccccc3nc2n1CCCN1CCOCC1 |  | -24.5% [at 57.5 µM]
28 | C=CCn1c(COc2ccccc2)nnc1SCC(=O)N/N=C/c1cc(Cl)ccc1O |  | -24.6% [at 57.5 µM]
29 | Nc1ccn(C2OC(COP(=O)(O)O)C(O)C2O)c(=O)n1 (configuration not stated) |  | -26.7% [at 57.5 µM]
30 | COc1ccc2nc(C)c3c(c2c1)OC(C(C)(Cl)Br)C3 (configuration not stated) |  | -19.2%
31 | CCOC(=O)c1c(-c2ccccc2)oc2ccc(OCC(=O)NN)cc12 |  | -25.4% [at 57.5 µM]
32 | C[C@@H]1ON(C)[C@H]2C[C@H]3c4[nH]c5ccc(-c6ccc7c(c6)OCO7)cc5c4CCN3C(=O)[C@@H]12 |  | -27.8% [at 57.5 µM]
33 | CCCc1nc(NC2CCCCC2)c(C#N)c2c1COC(C)(C)C2 |  | 4.08%
34 | CCCCCCc1cc2cc(C(=O)Nc3ccccc3)c(=O)oc2cc1O |  | 14.7%
35 | Cc1ccc2nc(-c3ccccn3)c(NC3CCCC3)n2c1 |  | -22.4%
36 | O=C(Nc1c(Cl)cccc1Cl)Oc1cccc2cccnc12 |  | -28% [at 57.5 µM]
37 | O=C(NC1=CC(=O)c2ccccc2C1=O)c1ccccc1 | 14.1 µM (active) | 
38 | CC(C)C(=O)NC(c1cccc([N+](=O)[O-])c1)c1ccc2cccnc2c1O (configuration not stated) | 7.94 µM (active) | 
39 | O=c1[nH]c(CN2CCN(c3ncccn3)CC2)nc2c(Br)cc(Br)cc12 |  | -9.08%
40 | CC(NC(=O)Nc1cccc([N+](=O)[O-])c1)c1ccc2c(c1)OCO2 (configuration not stated) |  | -13.6%
41 | Oc1c(C(Nc2nccs2)c2ccc(C(F)(F)F)cc2)ccc2cccnc12 (configuration not stated) | 15.8 µM (active) | 
42 | Cc1cc(OCC(=O)NC(C)c2ccccc2)ccc1[N+](=O)[O-] (configuration not stated) |  | -7.77%
43 | CCc1nc2ccccc2c(C(=O)OCC(=O)Nc2cccc(S(=O)(=O)NC3=NCCCCC3)c2)c1C | 25.1 µM (active) | 
44 | COC(=O)c1sc(NC(=O)c2ccc(OC)cc2OC)nc1C |  | -11.6% [at 57.5 µM]
45 | O=C1Nc2c(Br)cc(Br)c3cccc1c23 |  | -20.9% [at 57.5 µM]
46 | O=C(CP(=O)(c1ccccc1)c1ccccc1)N/N=C/c1cc(Br)cc(Br)c1O |  | 1.93%
47 | Fc1ccc2[nH]c3c(N4CCSCC4)ncnc3c2c1 | 25.1 µM (active) | 
48 | O=C(N/N=C/c1cc(Br)ccc1O)c1ccncc1 |  | -3.23%
49 | Cc1ccc(S(=O)(=O)/C(=C/Cl)NC(=O)c2ccccc2)cc1 | 22.4 µM (active) | 
50 | CCC(=O)OC1(C(C)=O)CCC2C3CCC4=CC(=O)CCC4(C)C3CCC21C (configuration not stated) |  | -8.08% [at 57.5 µM]
51 | Cn1cc(SCC(=O)Nc2nc3ccccc3s2)c2ccccc21 |  | -4.73%
52 | Cc1c(N=C2N=C(NC(=O)c3ccc(F)cc3)c3ccccc32)c(=O)n(-c2ccccc2)n1C |  | -23.7%

Row | SMILES | Potency | activity change, negative = cytotoxicity
53 | COc1ccc(N=Cc2cc3c(cc2O)OC(N)=C(C#N)C3c2ccccc2)cc1 (configuration not stated) |  | -26.4%
54 | COc1ccc(NC2=NCC(Cc3ccc(Br)cc3)S2)cc1 (configuration not stated) |  | -15.6%
55 | CN(CC(=O)Nc1ccc(Cl)c(C(F)(F)F)c1)C(=O)c1cccnc1Sc1ccccc1 |  | -12% [at 57.5 µM]
56 | COCCCn1c(N)c(-c2nc3ccccc3n2C)c2nc3ccccc3nc21 |  | -3.25% [at 57.5 µM]
57 | CCOC(=O)c1c(C)nn(-c2ccc(NC(=O)/C=C/C(=O)O)cc2)c1C |  | -10.3% [at 57.5 µM]
58 | COc1cc(/C=N/Nc2ccc(Cl)c(C(=O)O)c2)ccc1OC(=O)c1ccco1 |  | 1.6%
59 | CCOc1ccccc1NC(=O)N1CCC(c2nc3ccccc3[nH]2)CC1 |  | -18.1%
60 | CCC(C)(C)c1ccc(OCCCC[n+]2ccc(C)cc2)c(C(C)(C)CC)c1 |  | -23.1%
61 | Cn1c(SCc2ccc(C(C)(C)C)cc2)nnc1C1COc2ccccc2O1 (configuration not stated) |  | -21.7%
62 | OC[C@@H]1[C@@H](c2ccc(F)cc2)C(c2ccccc2)=NN1c1ccccc1 |  | 28.7% [at 57.5 µM]
63 | CCOC(=O)c1c(-n2cccc2)sc2c1CCCC2=O |  | -20% [at 57.5 µM]
64 | OC(c1ccc(Cl)cc1)c1ncc(-c2cccc(C(F)(F)F)c2)[nH]1 (configuration not stated) |  | 2.6%
65 | O=C(NC(c1ccc(Cl)cc1)c1cc(Cl)c2cccnc2c1O)c1cccnc1 (configuration not stated) | 12.6 µM (active) | 
66 | c1ccc2c(c1)c1c(c3ccccc32)CN2CCCC2C1 (configuration not stated) |  | -16.7% [at 57.5 µM]
67 | O=C1CCCC(O)=C1C=NCc1ccccc1 |  | 2.46%
68 | CN(C)S(=O)(=O)c1cccc(N2C(=O)CC3(CCCCC3)CC2=O)c1 |  | -6.16%
69 | O=C1C=Cc2cccc3ccc(O)c1c23 |  | 4.45%
70 | Cc1cc(O)c(C(C)C)cc1N=Cc1ccc(N(C)C)cc1 |  | -5.37%
71 | CN(c1ccc(OCC(=O)N2CCN(c3ccc(F)cc3)CC2)cc1)S(=O)(=O)c1cccs1 |  | -11.9%
72 | CCCCCc1ccc(OCCC[n+]2ccccc2)c(CCCCC)c1 | 20 µM (active) | 
73 | O=[N+]([O-])c1ccccc1S(=O)(=O)Nc1cccc2cccnc12 | 17.8 µM (active) | 
74 | COc1ccc(C(=O)NC(=C(Cl)Cl)S(=O)(=O)c2ccc(C)cc2)cc1 |  | -18%
75 | Cn1c(SCC(=O)Nc2cc(Cl)cc(Cl)c2)nnc1-c1ccc2nonc2c1 |  | -28.1%
76 | COc1cccc(/C=N/n2c(N)c(S(=O)(=O)c3cccs3)c3nc4ccccc4nc32)c1OC | 22.4 µM (active) | 
77 | CN(C)CCCN(C(=O)c1ccco1)c1nc2cc3c(cc2s1)OCO3 |  | -18.9% [at 57.5 µM]
78 | CCN1CCN(C(=S)c2ccc(-c3ccccc3)cc2)CC1 |  | -12% [at 57.5 µM]

Row | SMILES | Potency | activity change, negative = cytotoxicity
79 | O=C(NC(Nc1nc2ccc([N+](=O)[O-])cc2s1)(C(F)(F)F)C(F)(F)F)c1ccccc1 | 2.24 µM (active) | 
80 | N#Cc1ccc(-c2nc3cc(Cl)ccc3c(=O)n2O)cc1 |  | -15.2%
81 | COc1cccc(-c2nc(N3CCN(C)CC3)c3ccccc3n2)c1O |  | -15.2%
82 | Cc1cc(C)n(-c2ccc(C(=O)N3CCN(S(=O)(=O)c4cccc(Br)c4)CC3)cc2)n1 |  | -15.9%
83 | CC(=O)Nc1ccc(Nc2c3ccccc3nc3ccccc23)cc1 | 17.8 µM (active) | 
84 | Cc1cc(C)c2c(CC(=O)Nc3ccc(Cl)cn3)coc2c1 |  | -4.58%
85 | O=[N+]([O-])c1cc(Cl)c(O)c2ncccc12 | 11.2 µM (active) | 
86 | Cc1c(C(=O)NCc2ccc(C(F)(F)F)cc2)sc(=O)n1Cc1cccc(F)c1 |  | -16.1% [at 57.5 µM]
87 | CN1CCC(N(C)C(=O)c2ccc(Cl)c(S(=O)(=O)N3CCc4ccccc43)c2)CC1 |  | -25.1% [at 57.5 µM]
88 | C/C(=N\NC(=O)c1cccc2ccccc12)c1ccccn1 | 6.31 µM (active) | 
89 | Cc1ccc(-c2nnc(N3CCC(C)CC3)c3ccccc23)cc1C |  | -27.5%
90 | Cc1onc(-c2ccccc2)c1C(=O)Nc1ccc(S(=O)(=O)NC(C)(C)C)cc1 |  | -0.495% [at 57.5 µM]
91 | CN1CCN(c2cc(-c3cc(O)c4ncccc4c3)ccn2)CC1 | 31.6 µM (active) | 
92 | Cn1cccc1/C=N/N1CCN(Cc2ccccc2Cl)CC1 |  | -17.9% [at 57.5 µM]
93 | CCN(CC)CCNC(=O)c1ccc(NC(=O)Cc2cccc3ccccc23)cc1 |  | -22.4%
94 | CCn1c2ccccc2c2cc(NC(=O)COC(=O)C3CCC(=O)N3)ccc21 (configuration not stated) |  | -15.2% [at 57.5 µM]
95 | Cc1cc(N/N=C/c2ccccc2[N+](=O)[O-])nc(-n2nc(C)cc2C)n1 | 12.6 µM (active) | 
96 | Cc1cc(Nc2cccc([N+](=O)[O-])c2)n2c(nc3ccccc32)c1C#N | 5.01 µM (active) | 
97 | Cc1ccc(S(=O)(=O)NCC(=O)N/N=C/c2ccccc2O)cc1 |  | -10.1%
98 | CCCNC(=O)c1ccc2c(=O)c(O)c(-c3ccc(F)cc3)[nH]c2c1 |  | -12.7% [at 57.5 µM]
99 | O=C(/C=C/NNC(=O)c1ccccc1)c1ccc([N+](=O)[O-])cc1 | 12.6 µM (active) | 
100 | Cc1cccc(NC(c2ccc(C)s2)c2ccc3ccc(C)nc3c2O)n1 (configuration not stated) | 25.1 µM (active) | 
101 | C/[N+]([O-])=C\c1cccc(OCCN2CCN(c3ncc(C(F)(F)F)cc3Cl)CC2)c1 |  | -8.08%
102 | O=C(NNC(=O)c1csc(-c2cnccc2C(F)(F)F)n1)c1ccc(C(F)(F)F)cc1 |  | -18.1%
